# Reference: PubChem BioAssay (NCI)
# About 79,000 compounds went through this panel and 15% of them were active in at least one assay; those are over-represented in the sample as a whole. Values without a mark were called inactive. Calls of active or inactive are those of the source. No stated cut-off is given here; in the data, active means growth inhibition above about 70%; inactive means the rest.
# How the values were obtained:
# [1] = NCI Yeast Anticancer Drug Screen. Data for the rad50 strain (AID 155);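 further: 0% = growth of vehicle-only cultures of the same strain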; conditions: S. cerevisiae rad50 strain growth inhibition; at 50.0 µM; hits give high values
# In short: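 DNA repair mutant yeast, compound exposure, growth read-out; inhibition is taken relative to vehicle.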
# [2] = NCI Yeast Anticancer Drug Screen. Data for the mec2-1 strain (AID 157); conditions: S. cerevisiae mec2-1 strain, at 50.0 µM, hits give high values
# In short: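 Test agents were screened against the mec2-1 yeast strain, with defined DNA repair or cell cycle alteration. Growth was scored as inhibition against vehicle-only controls.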
# [3] = NCI Yeast Anticancer Drug Screen. Data for the sgs1 mgt1 strain (AID 161);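 further: 0% = growth of cultures given vehicle only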; conditions: S. cerevisiae sgs1 mgt1 strain, at 50.0 µM, hits give high values
# In short: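 Test agents were incubated with a DNA-repair-mutant yeast strain. Growth was then read and compared against vehicle-treated controls.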
# [4] = NCI Yeast Anticancer Drug Screen. Data for the cln2 rad14 strain (AID 165);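 further: 0% = growth equal to vehicle treated cultures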; conditions: S. cerevisiae cln2 rad14 strain, at 50.0 µM, hits give high values
# In short: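 Growth of compound-exposed yeast (cln2 rad14 genotype) measured and expressed as inhibition relative to vehicle.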
# [5] = NCI Yeast Anticancer Drug Screen. Data for the bub3 strain (AID 167); conditions: S. cerevisiae bub3 mutant strain, at 50.0 µM, hits give high values
# In short: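 In this screen, a yeast mutant lacking normal mitotic checkpoint function is challenged with compound. Relative growth versus vehicle gives the inhibition value.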
# [6] = NCI Yeast Anticancer Drug Screen. Data for the mlh1 rad18 strain (AID 175); conditions: S. cerevisiae mlh1 rad18 strain growth inhibition; at 50.0 µM; hits give high values
# In short: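 In this whole-cell yeast screen, a strain with altered DNA damage repair is challenged with compound, and its growth is measured against matched vehicle-treated controls.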
SMILES,growth inhibition [1],growth inhibition [2],growth inhibition [3],growth inhibition [4],growth inhibition [5],growth inhibition [6]
COC(=O)CP(=O)(OC)OC,5.3%,-24.1%,1.8%,-3.15%,1%,7.2%
CCCOC(=O)c1ccccc1N,6.05%,-1.25%,-1.55%,-16.9%,-4.75%,-19.4%
CCOC(=O)C(Cc1ccc(N(CCCl)CCCl)cc1)NC(=O)C(NC(C)=O)C(C)C (configuration not stated),36.9%,13.3%,33.2%,17.4%,29.7%,28.4%
CN(C)P(=O)(N(C)C)N(C)C (tested in a mixture with another compound),8.45%,-7%,3.65%,-21.1%,-31.6%,-14.3%
O=C1c2ccccc2OP(=O)(OCC(F)(F)F)OC1(C(F)(F)F)C(F)(F)F (configuration not stated),-21.4%,-54.7%,-15.2%,-65.5%,-41.5%,-22.8%
CCCCCCCC/C=C\CCCCCCCC(=O)OCC(COC(=O)CCCCCCC/C=C\CCCCCCCC)OC(=O)N(CCCl)CCCl,-29.2%,-9.25%,-18.4%,33.6%,-24.2%,5.45%
O=C(Nc1cc(Cl)c(Cl)cc1Cl)C(=O)C1C(=O)NC(=S)NC1=O,0.35%,-8.2%,-9%,9.75%,12.9%,-22.4%
CCOP(O)OCC,0.6%,11.4%,-5.25%,23.9%,-5.2%,-1.35%
CC(C)N=Cc1ccccc1O.CC(C)N=Cc1ccccc1O.[Ni],51.3%,1.1%,48.6%,-4.45%,7.05%,22.2%
CC1(C)OCC(CO)(Nc2nc(N3CC3)nc(N3CC3)n2)CO1,-12.6%,2.9%,3.3%,-38%,5.6%,-2.8%
CN(C)C1OCCO1,-8.45%,-36.1%,-11%,1.4%,-7.05%,-3.35%
COc1ccc(C(C#N)C(C)=O)cc1 (configuration not stated),6.75%,4.85%,12.4%,4.45%,-3.9%,-12.4%
O=S(=O)(c1ccc(O)cc1)c1ccccc1O,-1.95%,-6.35%,15.2%,3.75%,0.6%,28.9%
O=C(CI)NCCNC(=O)CI,11.1%,16.2%,21.4%,20.6%,10.6%,39.5%
[I][Hg][CH]1CCC2CCCC1O2 (configuration not stated),99.7% (active),99.6% (active),99.8% (active),99% (active),98.8% (active),99.7% (active)
CCCCCCCCCCCCCCCC(=O)OCC(C[As](=O)(O)O)OC(=O)CCCCCCCCCCCCCCC (configuration not stated),26.1%,5.9%,-15.1%,9.5%,-0.15%,13.5%
CSP(N)(=O)OC(C)C (configuration not stated),-16.9%,11.8%,-15.6%,-23.6%,-33.6%,15.8%
NC(N)=Nc1nn[nH]n1,3.25%,-8.25%,-13.7%,-0.85%,0.35%,-5.6%
CCCCOP(=O)(O)SP(=O)(O)OCCCC,-13.8%,17.1%,10.6%,20.9%,2.3%,-3%
COC(=O)CN(C)P(=O)(N1CC1)N1CC1,13.4%,7.15%,-4.1%,-10.2%,-2.8%,-10.1%
CC1(C)C(=O)N(O)C(C)(C)N1N=O,1.95%,13.4%,18.1%,28.4%,15.4%,19.6%

SMILES,growth inhibition [1],growth inhibition [2],growth inhibition [3],growth inhibition [4],growth inhibition [5],growth inhibition [6]
N#CC(CCN1CCC(Nc2ccccc2)(c2nnnn2C2CCCCC2)CC1)(c1ccccc1)c1ccccc1,-13.8%,-16.6%,3.75%,-5.15%,4.05%,-21.6%
CC1OC(n2cc(C(N)=O)c3c(N)ncnc32)C(O)C1O (configuration not stated),19.4%,20.9%,3.75%,16.9%,14.2%,20.1%
Nc1ccn(C2OC(COP(=O)(O)Oc3ccccc3)C(O)C2O)c(=O)n1 (configuration not stated),11.1%,-11.8%,17.8%,4%,5.2%,11.3%
C[N+]1=C(c2cccnc2/C=N/O)OCC1(C)C,1.3%,-19.4%,-13.7%,-5.1%,-24.4%,-33.1%
[O-][n+]1c2ccccc2nc2ccccc21,62.1%,34%,26.9%,-9.55%,41.2%,55.7%
Clc1ccc(N2CCN(c3ccc(Cl)cc3)CC2)cc1,-20.1%,1.45%,-6.75%,1.25%,-6.9%,6.05%
COc1cc(C)c(OP(=O)(OC)OC)cc1C,15.3%,0.7%,13.6%,59.1%,1.7%,-0.65%
[CH3][Sn]1([CH3])[O]C(=O)C(=O)[O]1,12.2%,19.4%,2.4%,-26.8%,-9.6%,7.8%
Fc1cccc2cc3cccc[n+]3cc12,5.6%,6.65%,3.55%,-36.3%,15.6%,-1.8%
C[CH2][Pb]([CH2]C)([CH2]C)[N]1C(=O)c2c(Cl)c(Cl)c(Cl)c(Cl)c2C1=O,67.7%,34.5%,93.1% (active),25.4%,33.8%,78.3% (active)
CC(=O)C(I)C(C)=O.[Cr],2.45%,-18.9%,8.6%,16.4%,14.4%,5.4%
C/C=C/CC1(CC)C(=O)NC(=O)NC1=O,16.9%,10.9%,11.8%,16.6%,2%,8.1%
CCCCOC(=O)c1ccccc1C(=O)O.[Mn],-38.7%,-11.8%,-6.15%,-12.6%,-29.6%,-3.3%
COc1cc(/C=C2\C(O)C3CCN2CC3)cc(OC)c1OC (configuration not stated),-9.25%,-2.15%,-5.6%,-8.65%,9.1%,-6.8%
CN(C)C(=O)Sc1c(S(=O)(=O)F)ccc(Cl)c1Cl,22.4%,14.8%,10.3%,20.9%,6.15%,8.6%
O=S1(F)=NP(N2CC2)(N2CC2)=NP(N2CC2)(N2CC2)=N1 (configuration not stated),22.6%,-3.15%,-9.7%,6.6%,-19.6%,-39.9%
O=C(O)CCc1ccc(NP(=O)(Oc2ccccc2)N(CCCl)CCCl)cc1 (configuration not stated),8.05%,6.65%,15.1%,14.7%,2.3%,-20.2%
N#Cc1ccccn1,13.1%,-30.7%,12.7%,-6.95%,3.5%,5.9%
O=[N+]([O-])c1ccc(P2(=O)Nc3ccccc3N2)cc1,-21.9%,-12.7%,-8.6%,-46.8%,0.25%,-11.6%
Cn1nnc(C(N)=O)n1,-9.65%,-15.2%,-15.8%,-12.8%,-4.2%,-18.8%
NNC(N)=O,1.3%,23.1%,-38.9%,-18.3%,-13.2%,-14.8%
